For 3 molecules, outcome and AC50 results are on record in PubChem BioAssay (EPA / NIEHS).

Active and inactive are the calls of the source. Rule for the calls: active = hit-call score of the fitted dose curve at least 0.9, where 1 is the maximum; inactive = score below 0.9.

Read-out in test [1]: Macrophage colony-stimulating factor (MCSF), CSF1 (gene 1435)
Kind of test: BSK_hDFCGF_MCSF: BioMAP Diversity Plus: hDFCGF Assay for Macrophage colony-stimulating factor (MCSF) Biomarker Activity (AID 2283060). Conditions: primary human foreskin fibroblasts; actives raise or lower the signal. In outline:
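ELISA read-out of M-CSF in human dermal foreskin fibroblast cultures, 24 h after chemical dosing; gain or loss of signal fitted bidirectionally relative to DMSO baseline.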

A short description of test [2]: BSK_hDFCGF_SRB: Viability Assessment in the BioMAP Diversity Plus: hDFCGF Assay (AID 2283061).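 Note: cells exposed to compound for 24 h before the read.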 Conditions: primary human foreskin fibroblasts. An outline of the steps: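 Primary human foreskin fibroblasts; 24 h post-dose; fixed 10% TCA, stained 0.1% SRB, A560 read; total protein as overt cytotoxicity measure; curves fit bidirectionally vs DMSO control.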
Read-out in test [3]: TIMP metallopeptidase inhibitor 1 (TIMP1), TIMP1 (gene 7076)
Kind of test: BSK_hDFCGF_TIMP1: BioMAP Diversity Plus: hDFCGF Assay for TIMP metallopeptidase inhibitor 1 (TIMP1) Biomarker Activity (AID 2283062). Particulars: primary human foreskin fibroblasts; actives raise or lower the signal. In outline:
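ELISA readout of TIMP-1 from human dermal foreskin fibroblast cultures 24 h post-dosing. Curves were fitted in both directions against DMSO baseline, with SRB total-protein staining in parallel cultures as a cytotoxicity check.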

Read-out in test [4]: Monokine induced gamma interferon (MIG), CXCL9 (gene 4283)
Kind of test: BSK_hDFCGF_MIG: BioMAP Diversity Plus: hDFCGF Assay for Monokine induced gamma interferon (MIG) Biomarker Activity (AID 2283063). Conditions: primary human foreskin fibroblasts; actives raise or lower the signal. An outline of the steps:
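Fibroblasts (human foreskin, primary) dosed, 24 h, MIG by ELISA; fit bidirectional vs DMSO.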

Read-out in test [5]: Matrix Metallopeptidase 1 (MMP1), MMP1 (gene 4312)
Kind of test: BSK_hDFCGF_MMP1: BioMAP Diversity Plus: hDFCGF Assay for Matrix Metallopeptidase 1 (MMP1) Biomarker Activity (AID 2283064). Particulars: primary human foreskin fibroblasts; actives raise or lower the signal. An outline of the steps:
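Primary human foreskin fibroblasts exposed to chemicals for 24 h; MMP1 measured by ELISA. Cytotoxicity tracked by SRB staining in parallel cultures; bidirectional fit relative to DMSO.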

Read-out in test [6]: Plasminogen activator inhibitor-1 (PAI1), SERPINE1 (gene 5054)
Description: BSK_hDFCGF_PAI1: BioMAP Diversity Plus: hDFCGF Assay for Plasminogen activator inhibitor-1 (PAI1) Biomarker Activity (AID 2283066). Conditions: primary human foreskin fibroblasts; actives raise or lower the signal. An outline of the steps: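 Human foreskin fibroblasts in the hDFCGF system were dosed with compound for 24 h; PAI-1 was quantified by ELISA. Bidirectional curve fitting used DMSO as negative control and baseline.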

Read-out in test [7]: Intercellular Adhesion Molecule 1 (ICAM1), ICAM1 (gene 3383)
Kind of test: BSK_KF3CT_ICAM1: BioMAP Diversity Plus: KF3CT Assay for Intercellular Adhesion Molecule 1 (ICAM1) Biomarker Activity (AID 2283067). Particulars: primary human keratinocytes with fibroblasts; actives raise or lower the signal. An outline of the steps:
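ELISA readout of ICAM-1; KF3CT human skin co-culture (keratinocytes + foreskin fibroblasts), 24 h post-dose; gain/loss fit vs DMSO baseline.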

Read-out in test [8]: Interferon-gamma inducible Protein 10 (IP10), CXCL10 (gene 3627)
Kind of test: BSK_KF3CT_IP10: BioMAP Diversity Plus: KF3CT Assay for Interferon-gamma inducible Protein 10 (IP10) Biomarker Activity (AID 2283068). Conditions: primary human keratinocytes with fibroblasts; actives raise or lower the signal. An outline of the steps:
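In a primary skin co-culture of keratinocytes and fibroblasts, IP-10 is quantified by ELISA at 24 h after dosing. SRB staining of parallel wells monitors overt toxicity. Curves are fitted both directions against DMSO.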

Test [9] can be described thus: BSK_KF3CT_SRB: Viability Assessment in the BioMAP Diversity Plus: KF3CT Assay (AID 2283069).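 Note: total protein by sulforhodamine B staining as a cytotoxicity measure; read 24 h after compound addition.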 Conditions: primary human keratinocytes with fibroblasts. An outline of the steps:
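Human keratinocyte and foreskin fibroblast co-culture exposed to chemical for 24 h. Total protein measured in parallel cultures by 0.1% sulforhodamine B staining after 10% TCA fixation, read at 560 nm; bidirectional fit relative to DMSO.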

Read-out in test [10]: Interleukin-1 alpha (IL1a), IL1A (gene 3552)
Description: BSK_KF3CT_IL1a: BioMAP Diversity Plus: KF3CT Assay for Interleukin-1 alpha (IL1a) Biomarker Activity (AID 2283070). Conditions: primary human keratinocytes with fibroblasts; actives raise or lower the signal. In outline: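 Primary human keratinocyte plus foreskin fibroblast co-culture, dosed and measured at 24 h in 96-well plates. IL-1a level quantified by ELISA; bidirectional fit relative to DMSO.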

Read-out in test [11]: TIMP metallopeptidase inhibitor 2 (TIMP2), TIMP2 (gene 7077)
Kind of test: BSK_KF3CT_TIMP2: BioMAP Diversity Plus: KF3CT Assay for TIMP metallopeptidase inhibitor 2 (TIMP2) Biomarker Activity (AID 2283071). Particulars: primary human keratinocytes with fibroblasts; actives raise or lower the signal. In outline:
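Human primary keratinocyte/foreskin fibroblast co-culture dosed with chemical and sampled at 24 h. TIMP-2 levels quantified by ELISA; bidirectional fitting against DMSO negative control as baseline.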

Read-out in test [12]: C-C motif chemokine 2 (Homo sapiens) (UniProt P13500)
Description: BSK_KF3CT_MCP1: BioMAP Diversity Plus: KF3CT Assay for Monocyte Chemoattractant Protein 1 (MCP1/CCL2) Biomarker Activity (AID 2283073). Particulars: primary human keratinocytes with fibroblasts; actives raise or lower the signal. An outline of the steps:
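KF3CT skin co-culture (keratinocytes/foreskin fibroblasts), 24 h post-dose; MCP-1 by ELISA; gain/loss of signal fit bidirectionally vs DMSO baseline.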

Read-out in test [13]: Matrix Metallopeptidase 9 (MMP9), MMP9 (gene 4318)
Description: BSK_KF3CT_MMP9: BioMAP Diversity Plus: KF3CT Assay for Matrix Metallopeptidase 9 (MMP9) Biomarker Activity (AID 2283074).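 For AC50: MMP9 protein level quantified by ELISA in the co-culture.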 Conditions: primary human keratinocytes with fibroblasts; actives raise or lower the signal. In outline: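 Human keratinocyte and foreskin fibroblast co-culture exposed to chemicals for 24 h; MMP9 biomarker measured by ELISA, bidirectional fitting relative to DMSO; cytotoxicity tracked by SRB total protein staining in parallel cultures.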

Read-out in test [14]: urokinase plasminogen activator (uPA), PLAU (gene 5328)
Kind of test: BSK_KF3CT_uPA: BioMAP Diversity Plus: KF3CT Assay for urokinase plasminogen activator (uPA) Biomarker Activity (AID 2283075). Particulars: primary human keratinocytes with fibroblasts; actives raise or lower the signal. In outline:
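Primary human keratinocyte/foreskin fibroblast co-culture exposed to chemical; uPA measured by ELISA at 24 h. Bidirectional fit versus DMSO, with parallel SRB total-protein staining for cytotoxicity.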

Read-out in another test: CD40, CD40 (gene 958)
Kind of test: BSK_LPS_CD40: BioMAP Diversity Plus: LPS Assay for CD40 Biomarker Activity (AID 2283076). Particulars: primary human HUVEC with PBMC; actives raise or lower the signal. An outline of the steps:
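ELISA readout of CD40 in HUVEC/PBMC co-culture (BSK_LPS system), 24 h post-dosing; bidirectional curve fit, DMSO baseline; parallel SRB total-protein staining for cytotoxicity.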

Read-out in test [15]: E-selectin (Homo sapiens) (UniProt P16581)
Kind of test: BSK_LPS_Eselectin: BioMAP Diversity Plus: LPS Assay for Eselectin Biomarker Activity (AID 2283077). Particulars: primary human HUVEC with PBMC; actives raise or lower the signal. An outline of the steps:
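ELISA readout of E-selectin, 24 h post-dose, HUVEC + PBMC co-culture (LPS system). Gain or loss of signal vs DMSO baseline, bidirectional fit.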

Read-out in test [16]: Interleukin-8 (IL8), CXCL8 (gene 3576)
Description: BSK_LPS_IL8: BioMAP Diversity Plus: LPS Assay for Interleukin-8 (IL8) Biomarker Activity (AID 2283078). Conditions: primary human HUVEC with PBMC; actives raise or lower the signal. An outline of the steps: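 HUVEC + PBMC co-culture, LPS-activated; test chemicals dosed, IL-8 read by ELISA at 24 h. Bidirectional curve fit vs DMSO baseline (gain or loss of signal).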

Test [17] in a line: BSK_LPS_SRB: Viability Assessment in the BioMAP Diversity Plus: LPS Assay (AID 2283079).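 Note: total protein by sulforhodamine B absorbance as a cytotoxicity measure; measured one day after compound addition; fitted in both directions against DMSO so loss or gain of signal counts.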 Conditions: primary human HUVEC with PBMC. In outline:
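HUVEC + PBMC co-culture, LPS-stimulated; compound 24 h. 10% TCA fix, 0.1% SRB stain, A560. Bidirectional fit vs DMSO.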

Read-out in test [18]: Vascular cell adhesion molecule 1 (VCAM1), VCAM1 (gene 7412)
Kind of test: BSK_hDFCGF_VCAM1: BioMAP Diversity Plus: hDFCGF Assay for Vascular cell adhesion molecule 1 (VCAM1) Biomarker Activity (AID 2283065).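 Note: VCAM-1 protein level quantified by ELISA after 24 h chemical exposure.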 Conditions: primary human foreskin fibroblasts; actives raise or lower the signal. An outline of the steps: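 ELISA read-out of VCAM-1 on human skin fibroblasts, 24 h post-dose; gain or loss of signal fitted bidirectionally against DMSO baseline.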

Read-out in test [19]: Transforming growth factor beta 1 (TGFb1), TGFB1 (gene 7040)
Kind of test: BSK_KF3CT_TGFb1: BioMAP Diversity Plus: KF3CT Assay for Transforming growth factor beta 1 (TGFb1) Biomarker Activity (AID 2283072). Conditions: primary human keratinocytes with fibroblasts; actives raise or lower the signal. In outline: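 Human keratinocyte plus foreskin fibroblast primary co-culture, dosed with chemical for 24 h. TGF-b1 quantified by ELISA. Activity fitted bidirectionally against DMSO negative control as baseline.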

E-selectin (Homo sapiens), sequence (P16581 whole entry, looked up): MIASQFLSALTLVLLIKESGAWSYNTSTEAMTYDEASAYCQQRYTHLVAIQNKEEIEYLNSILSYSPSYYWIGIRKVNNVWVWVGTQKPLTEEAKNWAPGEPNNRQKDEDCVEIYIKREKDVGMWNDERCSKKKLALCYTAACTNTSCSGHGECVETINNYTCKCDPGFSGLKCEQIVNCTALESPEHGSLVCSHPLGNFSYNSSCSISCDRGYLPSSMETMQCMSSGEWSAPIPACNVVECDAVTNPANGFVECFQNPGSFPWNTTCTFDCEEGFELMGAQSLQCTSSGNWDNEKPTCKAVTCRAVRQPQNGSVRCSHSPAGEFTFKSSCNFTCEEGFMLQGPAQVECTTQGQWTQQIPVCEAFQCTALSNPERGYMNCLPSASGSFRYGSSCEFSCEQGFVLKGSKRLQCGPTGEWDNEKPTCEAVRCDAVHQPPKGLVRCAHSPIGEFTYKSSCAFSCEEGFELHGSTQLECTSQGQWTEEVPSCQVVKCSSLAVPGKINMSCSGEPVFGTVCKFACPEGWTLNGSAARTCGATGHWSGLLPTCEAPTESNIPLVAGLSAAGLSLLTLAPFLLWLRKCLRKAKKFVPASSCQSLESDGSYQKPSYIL

As for `OCC(F)(F)OC(F)(F)C(F)(F)OC(F)(F)CO`, the result in [1], in test [2], in test [3], in test [4], in test [5] and in test [6] was inactive. The outcome in [7], in test [8], in test [9], in [10], in [11] and in [12] was inactive. The outcome in test [13] is “inactive”; in test [14], “inactive”; in the test with CD40, CD40 (gene 958), “inactive”; in test [15] it was “inactive”; in [16], “inactive”; in test [17] it was “inactive”.
The term AC50 denotes the concentration at which the activity in the assay is half-maximal. With `CCCCC(CC)COP(=O)(Oc1ccccc1)Oc1ccccc1` (stereo not given), the AC50 in [1] is 6.1 µM (active); in test [2], 4.47 µM (active); in test [3], 5.46 µM (active); in test [4], 11 µM (active); in [18], 1.69 µM (active); in [6], 6.48 µM (active). The AC50 was 20 µM (active) in test [9]; 5.46 µM (active) in test [10]; 6.54 µM (active) in test [11]; 5.46 µM (active) in [19]; 3.71 µM (active) in test [13]; 4.9 µM (active) in [14]. Besides, the AC50 was 13.5 µM (active) in the test with CD40, CD40 (gene 958); 20 µM (active) in test [15]; 20 µM (active) in test [16]; 20 µM (active) in [17]. For the same molecule, the outcome in test [7], in test [8] and in test [12] was inactive.
On to `CCOc1ccc(C(C)(C)COCc2cccc(Oc3ccccc3)c2)cc1`, for which, in test [1], the AC50 was 2.26 µM (active). Further, the outcome in test [2], in test [3], in test [4], in test [5], in test [6] and in test [7] was inactive. For the same molecule, the outcome in test [8], in [9], in [10], in test [11], in [19] and in test [12] was inactive. Besides, the outcome was “inactive” in test [13]; “inactive” in the test with CD40, CD40 (gene 958); “inactive” in test [15]; “inactive” in test [16]; “inactive” in test [17].
